# Assay results reported in PubChem BioAssay AID623911 (Vanderbilt High Throughput Screening Facility, 2012).
# In all, about 2,100 compounds went through this assay and about 770 (37%) were called active. The list shows a part of the results. Values without a mark were called inactive.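 Rule for the calls: active = by-eye trace score of 1 for enhancers or -1 for inhibitors, so actives lie on both sides (some results past the limit were not filed as active); inactive = score 0, or 3 fluorescent, or 4 baseline rise.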
# Target: G protein-activated inward rectifier potassium channel 2 (Homo sapiens) + G protein-activated inward rectifier potassium channel 1 (Homo sapiens) (UniProt P48051+P48549)
# Assay: GIRK1/2 thallium flux modulators, retest, confirmation, cell-based, HEK293 rmGlu8/hGIRK1/2, FluoZin-2 (AID 623911)
# Details: HEK293 rmGlu8/hGIRK1/2, thallium flux FluoZin-2; actives lie on both sides; glutamate co-added at its EC20 level
# G protein-activated inward rectifier potassium channel 2 (Homo sapiens) + G protein-activated inward rectifier potassium channel 1 (Homo sapiens), sequence (P48051 whole entry, looked up): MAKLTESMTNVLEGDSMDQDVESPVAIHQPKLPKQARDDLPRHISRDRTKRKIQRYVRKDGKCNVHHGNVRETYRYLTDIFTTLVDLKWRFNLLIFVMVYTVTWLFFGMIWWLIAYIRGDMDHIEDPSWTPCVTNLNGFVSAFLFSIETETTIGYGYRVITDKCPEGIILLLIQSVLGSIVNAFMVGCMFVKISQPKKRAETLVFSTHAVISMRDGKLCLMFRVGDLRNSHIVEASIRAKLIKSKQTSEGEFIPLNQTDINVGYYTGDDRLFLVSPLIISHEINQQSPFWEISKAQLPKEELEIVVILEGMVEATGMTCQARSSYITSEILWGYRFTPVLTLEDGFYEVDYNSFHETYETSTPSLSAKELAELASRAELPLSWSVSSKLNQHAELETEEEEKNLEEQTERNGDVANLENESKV
# G protein-activated inward rectifier potassium channel 2 (Homo sapiens) + G protein-activated inward rectifier potassium channel 1 (Homo sapiens), sequence (P48549 whole entry, looked up): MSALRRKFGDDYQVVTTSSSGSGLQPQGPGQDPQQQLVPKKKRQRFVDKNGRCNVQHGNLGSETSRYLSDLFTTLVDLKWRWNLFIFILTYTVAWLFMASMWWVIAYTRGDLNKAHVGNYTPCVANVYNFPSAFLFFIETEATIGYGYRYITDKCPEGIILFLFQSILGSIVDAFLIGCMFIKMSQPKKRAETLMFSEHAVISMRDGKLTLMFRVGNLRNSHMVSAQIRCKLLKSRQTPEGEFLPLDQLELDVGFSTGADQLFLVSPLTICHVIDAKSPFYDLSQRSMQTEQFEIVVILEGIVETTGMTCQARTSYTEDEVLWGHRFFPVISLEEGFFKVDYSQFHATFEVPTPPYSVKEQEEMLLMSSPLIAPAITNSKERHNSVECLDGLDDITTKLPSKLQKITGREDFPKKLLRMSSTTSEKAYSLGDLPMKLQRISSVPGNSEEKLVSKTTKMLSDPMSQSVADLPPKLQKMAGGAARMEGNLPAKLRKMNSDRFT
row,SMILES,manual score
1,COc1cccc(NC(=O)Cn2nnc(C(=O)Nc3ccccc3)c2N)c1,1 (active)
2,Cc1nccn1CCc1nc(N)nc(N)n1,0
3,O=C(C1CCCN(Cc2cccs2)C1)N1CCCCCC1 (stereo not drawn),0
4,Cc1cccc(C(=O)NC(=S)NNC(=O)c2ccccc2Cl)c1,1 (active)
5,COC(=O)c1ccc(N2C(=O)CC(Sc3n[nH]c(C)n3)C2=O)cc1 (stereo not drawn),0
6,O=S(=O)(Nc1ccc2nc(C(F)(F)F)[nH]c2c1)c1ccccc1,1 (active)
7,O=C(NC(=S)Nc1cccc(Cl)c1N1CCCCC1)c1ccco1,0
8,COCc1nnc(NC(=O)C(C)C)s1,0
9,O=C(NC(=S)Nc1ccc(N2CCOCC2)cc1)c1ccco1,0
10,O=C(Nc1ccc(Cl)cc1)NC1CCCCC1Cc1ccco1 (stereo not drawn),1 (active)
11,CCCCOC(=O)Nc1ccc(C(=O)OCCC)cc1,0
12,Cc1cccc(OCC(O)CN2C(C)(C)CC(O)CC2(C)C)c1 (stereo not drawn),0
13,O=C(NC(=S)Nc1nc2ccccc2s1)c1cccs1,0.5
14,CCCCn1c(SCc2nc(N)nc(Nc3ccccc3C)n2)nc2ccccc2c1=O,0
15,O=c1c2ccccc2[nH]c(=S)n1C1CCCCC1,0
16,Cc1cccc(C(=O)CC(=O)c2cc(Cl)ccc2O)c1,0.5
17,N#Cc1c(N2CCN(C(=O)c3ccccc3)CC2)nc(-c2ccccc2)c2c1CCCC2,0
18,CC(C)NC(=S)NC(=O)c1ccc(Cl)cc1Cl,1 (active)
19,CC(C)C(=O)NC(=S)N(Cc1ccccc1)Cc1ccccc1,1 (active)
20,CC(=O)Nc1ccc(Oc2ncccn2)cc1,0
21,COc1ccc2nc3oc(C(=O)Nc4ccc(OC)c(OC)c4)cc3cc2c1,0
22,O=C(c1ccc(-c2ccccc2)cc1)N1CCN(c2ncccn2)CC1,0
23,O=C(Nc1nnc(-c2ccc3c(c2)CCCC3)o1)C1COc2ccccc2O1 (stereo not drawn),1 (active)
24,Brc1ccc(-c2nnc3c4ccccc4nc(N4CCOCC4)n23)cc1,0
25,CN(Cc1ccccc1)C(=S)NC(=O)C1CCCCC1,0
26,O=C(c1cccc(F)c1)N1CCN(C(=O)c2cc(-c3ccc(Cl)cc3Cl)on2)CC1,0
27,Cc1cccc(C(=O)N2CCC(Cc3ccccc3)CC2)c1[N+](=O)[O-],-1 (active)

row,SMILES,manual score
1,O=C(NC(=S)N1CCCc2ccccc21)c1ccc(Cl)cc1,1 (active)
2,CC(C)CC(=O)NC(=S)Nc1nc(-c2cccc3ccccc23)cs1,0
3,CC(=O)Nc1ccc(SCC(=O)c2cc(C)n(-c3ccccc3F)c2C)cc1,0
4,O=C(COc1ccc(Cl)cc1Cl)NC(=S)N1CCCc2ccccc21,0
5,C=CCN(CC=C)S(=O)(=O)c1ccc(NC(=S)NC(=O)c2ccco2)cc1,0
6,O=C(Nc1ccccc1-c1nnn(CC(=O)N2CCc3ccccc3C2)n1)C1CCC1,0
7,CC(/C=N/n1c(-c2ccco2)n[nH]c1=S)=C\c1ccccc1,0
8,Cc1cc(NC(=O)CSc2nc3ccccc3c(=O)n2Cc2ccccc2)no1,0
9,CCOc1cc(N2CCOCC2)c(OCC)cc1NC(=O)COC(=O)CCc1c[nH]c2ccccc12,0
10,Cc1cc(N2C(=O)C(O)=C(C(=O)c3ccc(C)o3)C2c2cccs2)no1 (stereo not drawn),0
11,Cc1ccc(CC(=O)N2CCN(c3cccc(C(F)(F)F)c3)CC2)cc1,1 (active)
12,COC(=O)c1c(NC(=O)Cc2cccs2)sc(C(=O)NC2CCCCC2)c1C,0
13,CCN(CC)CCn1c(NC(=O)c2ccc(Cl)cc2)nc2ccccc21,0
14,Cc1ccccc1Cn1c(=N)n(CC(O)c2ccco2)c2ccccc21 (stereo not drawn),-1 (active)
15,O=C(NNC(=S)Nc1cccc2ccccc12)c1cccc(Br)c1,1 (active)
16,CN(C)CCNc1nc2c(c(=O)[nH]c(=O)n2C)n1CCCc1ccccc1,0
17,CC1CCN(c2ncccc2C(=O)O)CC1,0
18,CC1CC(C)CN(Cc2nc(N)nc(Nc3ccc4ccccc4c3)n2)C1 (stereo not drawn),0
19,COc1ccc(Cn2nnnc2C(c2ccccc2Cl)N2CCN(C3CCCC3)CC2)cc1 (stereo not drawn),-1 (active)
20,CCOC(=O)Cc1csc(NC(=S)NC(=O)c2ccccc2)n1,1 (active)
21,CC(C)CCn1c(CN2CCN(Cc3ccccc3)CC2)nc2c1c(=O)[nH]c(=O)n2C,-1 (active)
22,COc1ccc(OCCCN2CCCCCC2)cc1,0
23,CS(=O)(=O)Nc1ccc(C2=NN(C(=O)C3CCCCC3)C(c3cccs3)C2)cc1 (stereo not drawn),-0.5
24,Cc1ccccc1C(=O)NNC(=S)NC(=O)COc1ccccc1,1 (active)
25,CCn1c(CCNC(=O)c2cccs2)nnc1SCC(=O)Nc1ccc(Cl)cc1,0
26,FC(F)(F)c1cnc(NNC(=S)Nc2ccc(Cl)cc2)c(Cl)c1,1 (active)
